# Assay results reported in PubChem BioAssay.
# A number with no mark means an inactive call.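 How the source made its calls: active means inhibition over a set limit, the all-compound mean plus 3 SD, in both replicate runs; inconclusive means over that limit in just one replicate run; inactive means at or under that limit in both runs.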
# Assay: inhibitors of the yeast RAM network, pilot screen, dse1pr::URA3 reporter, 5-FOA selection (AID 869);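 further: 0% = DMSO wells with no growth and 100% = 10 µM 1-NA-PP1 with full growth; RAM network block rescues cells from 5-FOA so hits raise OD615 growth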
# Conditions: S. cerevisiae dse1pr::URA3 5-FOA growth, OD615, 2 d, at 10 µM, hits give high values
row,SMILES,inhibition
1,COc1ccccc1N=Cc1c(O)n(C)c(=O)n(C)c1=O,-0.295%
2,COc1ccc(N2C(=O)CC(N3CC=C(c4ccccc4)CC3)C2=O)cc1 (stereo not given),0.145%
3,Cc1ccc2occ(CN3CC4CC(C3)c3cccc(=O)n3C4)c(=O)c2c1 (stereo not given),1.96%
4,Cc1cc(OCC(=O)OC(C)(C)C)c2c3c(c(=O)oc2c1)CCC3,2.17%
5,O=C(c1ccccc1)c1cn(CC(=O)N2CCCC2)c2ccccc12,3.23%
6,CC12CN3CC(C)(CN(C1)P3(=O)Oc1ccccc1)C2=O (stereo not given),2.22%
7,COc1ccc(C2C(C(=O)N3CCC4(CC3)OCCO4)c3cc(OC)c(OC)cc3C(=O)N2C)cc1 (stereo not given),1.61%
8,c1ccc2sc(C3CCCNC3)nc2c1 (stereo not given),2.33%
9,CCOC(=O)C1CCN(/C=C2/C(=O)NC(=O)N(c3ccc(OCC)cc3)C2=O)CC1,1.87%
10,c1cncc(C2CCCCN2Cc2ccc3c(c2)OCO3)c1 (stereo not given),2.12%
11,COc1cc2c(cc1OC)-c1c(OC)c(OC)cc3c1C(C2)N(C)CC3 (stereo not given),-0.365%
12,O=C(O)c1cc2ccccc2oc1=O,1.08%
13,O=c1c2ccccc2nc(-c2ccco2)n1-c1ccccn1,1.16%
14,Cc1cccnc1-n1c(-c2ccco2)nc2ccccc2c1=O,0.59%
15,Nc1ccc(S(=O)(=O)N2CC3CC(C2)c2cccc(=O)n2C3)cc1 (stereo not given),0.13%
16,O=C(CN1CC(c2ccccc2)CC1=O)Nc1cccc(F)c1 (stereo not given),1.39%
17,CN(C)C1(c2nnnn2-c2ccc(Cl)cc2)CCCCC1,2.52%
18,O=c1cccc2n1CC1CC2CN(Cc2ccc3c(c2)OCO3)C1 (stereo not given),0.6%
19,O=C(Nc1ccccc1OC(=O)N1CCCCC1)N1CCCCC1,0.8%
20,CCOC(=O)c1c(C)n(Cc2ccco2)c2ccc(OC)cc12,0.59%

row,SMILES,inhibition
1,Cc1cc(Br)ccc1N1C(=O)CC(=O)NC1=O,0.535%
2,O=C(O)C1CN2CCC1CC2 (stereo not given),0.99%
3,O=C(Cc1ccccc1)Oc1cccc(N2C(=O)CCC2=O)c1,1.23%
4,CCOc1ccc(-n2c(CC)nc3ccccc3c2=O)cc1,1.81%
5,CCOc1ccccc1C1SCC(=O)Nc2c1c(=O)[nH]n2C(CC)CC (stereo not given),1.07%
6,C=Cn1ccnc1P(=S)(c1ccn(C)c1)c1nccn1C=C,0.94%
7,O=c1cccc2n1CC1CC2CN(C(c2ccccc2)c2sc3ncnn3c2O)C1 (stereo not given),1.01%
8,O=c1c2ccccc2nc(-c2cccs2)n1-c1cnccn1,2.33%
9,C=Cn1ccnc1P(=S)(c1c(C)nn(-c2ccccc2)c1C)c1nccn1C=C,1.75%
10,O=C(CN1CC(c2ccccc2)CC1=O)Nc1ccc(F)cc1 (stereo not given),-0.44%
11,Cc1ccnc(-n2c(C)nc3ccccc3c2=O)c1,0.27%
12,CCCCCn1c(=O)c(C(=O)Nc2ccncc2)c(O)c2ccccc21,-0.43% [strain carries analog-sensitive mutant Cbk1 kinase]
13,C=Cn1ccnc1P(=S)(c1cc(N(CC)CC)ns1)c1nccn1C=C,1.49%
14,O=C1CC(=O)N(c2ccc(Cl)cc2Cl)C(=O)N1,0.19%
15,COc1ccc(CC2C(=O)NC(=O)N(c3ccccc3)C2=O)c(OC)c1 (stereo not given),-0.495%
16,O=C(c1ccc2c(c1)OCO2)N1CCC2(CC1)OCCO2,0.85%
17,CCOC(=O)C1SC2(C(F)(F)C(F)F)CC1(O)c1c(c(OC)c3occc3c1OC)O2 (stereo not given),1.6%
18,CN1CC=C(c2c[nH]c3ccccc23)CC1,-0.185%
19,CC12CN3CC(C)(CN(C1)C3c1ccco1)C2=O (stereo not given),2.1%
20,COc1cc(CN2CC3CC(C2)c2cccc(=O)n2C3)cc(OC)c1OC (stereo not given),2.42%
